# Compounds without any hit were thinned out: in the full panel of roughly 79,000, 15% have a hit. Unmarked numbers belong to inactive results. The source made the active and inactive calls. Rule as the data show it: active = growth inhibition above about 70%; inactive = the rest.
# Experiment: NCI Yeast Anticancer Drug Screen. Data for the mec2-1 strain (AID 157)
# Details: S. cerevisiae mec2-1 strain, at 33.0 µM, active compounds read high
# Method in brief: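 Compounds were applied to mec2-1 yeast cells. Their growth was then compared with that of vehicle-treated cultures to give growth inhibition.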
row,Structure (SMILES),growth inhibition
1,Cc1cccc2c(C(O)CBr)cc(-c3ccc(Cl)cc3)nc12 (stereo not given),97% (active)
2,CN(C)C[C@H]1CC[C@@H](CN(C)C)C1=O,28%
3,CC1=C(SCCO)C(=O)c2ccccc2C1=O,13%
4,COC(=O)CCNc1c2ccccc2nc2cccc([N+](=O)[O-])c12,98% (active)
5,CC(/C=C/c1ccc2c(c1)OCO2)[N+](=O)[O-] (stereo not given),99% (active)
6,COC(=O)C1=C(C)NC(C)=C(C(=O)OCCCN2CCC(c3ccccc3)(c3ccccc3)CC2)C1c1cccc([N+](=O)[O-])c1 (stereo not given),98% (active)
7,CCOC(=O)c1cnc2c(C(F)(F)F)cccc2c1N=[N+]=[N-],25%
8,O=[N+]([O-])c1cc2no[n+]([O-])c2cc1N1CCCCC1,98% (active)
9,COC(=O)c1ccc(NCC2=CC(=O)C=CC2=O)cc1O,97% (active)
10,CCCCCCCCNC(=O)C1=C(C)NC(C)=C(C(=O)NCCCCCCCC)C1,-4%
11,S=C(Nc1ccc(Cl)c(Cl)c1)SCc1ccc2c(c1)OCO2,99% (active)
12,O=S(=O)(CCCl)c1ccccc1Cl,83% (active)
13,Nc1ccccc1CC(O)C(=O)O (stereo not given),30%
14,CN(C)c1ccc(Sc2ccc3nc(N)nc(N)c3c2)cc1,13%
15,CC(C)C1=CCC2C(=C1)CCC1C(C)(C(=O)O)CCCC21C (stereo not given) (tested in a mixture with another compound),54%
16,Cc1ccc(S(=O)(=O)Oc2cc(Cl)c(Cl)cc2Cl)cc1,-9%
17,CSC(=S)Nc1cc(C)ccn1,50%
18,CC(C)c1cc(C(C)C)c(O)c(C([O-])[O-])c1.CC(C)c1cc(C(C)C)c(O)c(C([O-])[O-])c1.CC(C)c1cc(C(C)C)c(O)c(C([OH2+])[OH2+])c1.CC(C)c1cc(C(C)C)c(O)c(C([OH2+])[OH2+])c1.[Cu+2].[Cu+2].[OH3+].[OH3+],52%
19,Cc1cc(I)ccc1N,87% (active)
20,CC(Br)C(=O)c1ccc2cc(Br)c3ccccc3c2c1 (stereo not given),6%

row,Structure (SMILES),growth inhibition
1,O=C(Nc1ccccc1)OCCc1ccc(Cl)c(Cl)c1,20%
2,O=Cc1cccc2ccc3ccccc3c12,1%
3,O=[N+]([O-])CC(SCc1ccccc1)c1ccc2c(c1)OCO2 (stereo not given),98% (active)
4,CC1(Cl)CC(O)C2(CC1Br)C1(C)OC1C1OC1(Br)C2(C)C (stereo not given),39%
5,Cc1cc(O)cc(O)c1N=Nc1ccc([N+](=O)[O-])cc1,46%
6,CCCCCCCCCCCCCC[N+](C)(CC(=O)[O-])Cc1ccccc1 (stereo not given),99% (active)
7,CC1=NN(c2cccc(Cl)c2)C(=O)C1,8%
8,CC(=O)OCc1ccc(O)c(C=O)c1,-11%
9,Cc1ccc2ccc3cccc4ccc1c2c34,13%
10,Cc1nc(-[n+]2nc(-c3ccncc3)nn2-c2ccccc2)sc1C,33%
11,C(CCSC1=NCCN1)CSC1=NCCN1 (tested in a mixture with another compound),99% (active)
12,CCCCCCCCCCC(=O)Cl,-23%
13,COC1C=COC2(C)Oc3c(C)c(O)c4c(c3C2=O)/C(=N/C2CCC(O)OC2C)C=C(NC(=O)/C(C)=C\C(=O)C2CC2C(O)C(C)C(O)C(C)C(OC(C)=O)C1C)C4=O (stereo not given),1%
14,S=c1[nH]nc(Nc2ccc(Cl)cc2)s1,3%
15,O=C1CSC(/C=C/c2ccccc2)N1c1ccc(-c2ccc(-n3c(-c4ccccc4)nc4ccccc4c3=O)cc2)cc1 (stereo not given),7%
16,O=C1C=CC(=O)N1c1ccc2c(c1)Cc1cc(NC(=O)C(F)(F)F)ccc1-2,62%
17,Brc1ccc(-c2cc3c(cc2C2SCCS2)OCO3)cc1,-27%
18,Oc1ccc2ccccc2c1C(c1ccc(Cl)cc1)c1c(O)ccc2ccccc12,56%
19,C[CH2][Sn]([CH2]C)([O]C(=O)C(OC(C)=O)c1ccccc1)[O]C(=O)C(OC(C)=O)c1ccccc1 (stereo not given),65%
20,Cc1ccc2ccc(O)cc2c1,-42%

# Same assay, conditions: S. cerevisiae mec2-1 strain, at 50.0 µM (retest, dose inferred, filed as 5.0), active compounds read high
row,Structure (SMILES),growth inhibition
1,Cc1cccc2c(C(O)CBr)cc(-c3ccc(Cl)cc3)nc12 (stereo not given),96% (active)
2,CN(C)C[C@H]1CC[C@@H](CN(C)C)C1=O,83% (active)
3,CC1=C(SCCO)C(=O)c2ccccc2C1=O,80% (active)
4,COC(=O)CCNc1c2ccccc2nc2cccc([N+](=O)[O-])c12,99% (active)
5,CC(/C=C/c1ccc2c(c1)OCO2)[N+](=O)[O-] (stereo not given),99% (active)
6,COC(=O)C1=C(C)NC(C)=C(C(=O)OCCCN2CCC(c3ccccc3)(c3ccccc3)CC2)C1c1cccc([N+](=O)[O-])c1 (stereo not given),98% (active)
7,CCOC(=O)c1cnc2c(C(F)(F)F)cccc2c1N=[N+]=[N-],-5%
8,O=[N+]([O-])c1cc2no[n+]([O-])c2cc1N1CCCCC1,93% (active)
9,COC(=O)c1ccc(NCC2=CC(=O)C=CC2=O)cc1O,98% (active)
10,CCCCCCCCNC(=O)C1=C(C)NC(C)=C(C(=O)NCCCCCCCC)C1,14%
11,S=C(Nc1ccc(Cl)c(Cl)c1)SCc1ccc2c(c1)OCO2,98% (active)
12,O=S(=O)(CCCl)c1ccccc1Cl,79% (active)
13,Nc1ccccc1CC(O)C(=O)O (stereo not given),74% (active)
14,CN(C)c1ccc(Sc2ccc3nc(N)nc(N)c3c2)cc1,80% (active)
15,CC(C)C1=CCC2C(=C1)CCC1C(C)(C(=O)O)CCCC21C (stereo not given) (tested in a mixture with another compound),99% (active)
16,Cc1ccc(S(=O)(=O)Oc2cc(Cl)c(Cl)cc2Cl)cc1,-17%
17,CSC(=S)Nc1cc(C)ccn1,99% (active)
18,CC(C)c1cc(C(C)C)c(O)c(C([O-])[O-])c1.CC(C)c1cc(C(C)C)c(O)c(C([O-])[O-])c1.CC(C)c1cc(C(C)C)c(O)c(C([OH2+])[OH2+])c1.CC(C)c1cc(C(C)C)c(O)c(C([OH2+])[OH2+])c1.[Cu+2].[Cu+2].[OH3+].[OH3+],27%
19,Cc1cc(I)ccc1N,87% (active)
20,CC(Br)C(=O)c1ccc2cc(Br)c3ccccc3c2c1 (stereo not given),12%

row,Structure (SMILES),growth inhibition
1,O=C(Nc1ccccc1)OCCc1ccc(Cl)c(Cl)c1,65%
2,O=Cc1cccc2ccc3ccccc3c12,41%
3,O=[N+]([O-])CC(SCc1ccccc1)c1ccc2c(c1)OCO2 (stereo not given),98% (active)
4,CC1(Cl)CC(O)C2(CC1Br)C1(C)OC1C1OC1(Br)C2(C)C (stereo not given),53%
5,Cc1cc(O)cc(O)c1N=Nc1ccc([N+](=O)[O-])cc1,95% (active)
6,CCCCCCCCCCCCCC[N+](C)(CC(=O)[O-])Cc1ccccc1 (stereo not given),100% (active)
7,CC1=NN(c2cccc(Cl)c2)C(=O)C1,100% (active)
8,CC(=O)OCc1ccc(O)c(C=O)c1,41%
9,Cc1ccc2ccc3cccc4ccc1c2c34,12%
10,Cc1nc(-[n+]2nc(-c3ccncc3)nn2-c2ccccc2)sc1C,-28%
11,C(CCSC1=NCCN1)CSC1=NCCN1 (tested in a mixture with another compound),99% (active)
12,CCCCCCCCCCC(=O)Cl,98% (active)
13,COC1C=COC2(C)Oc3c(C)c(O)c4c(c3C2=O)/C(=N/C2CCC(O)OC2C)C=C(NC(=O)/C(C)=C\C(=O)C2CC2C(O)C(C)C(O)C(C)C(OC(C)=O)C1C)C4=O (stereo not given),27%
14,S=c1[nH]nc(Nc2ccc(Cl)cc2)s1,93% (active)
15,O=C1CSC(/C=C/c2ccccc2)N1c1ccc(-c2ccc(-n3c(-c4ccccc4)nc4ccccc4c3=O)cc2)cc1 (stereo not given),45%
16,O=C1C=CC(=O)N1c1ccc2c(c1)Cc1cc(NC(=O)C(F)(F)F)ccc1-2,94% (active)
17,Brc1ccc(-c2cc3c(cc2C2SCCS2)OCO3)cc1,11%
18,Oc1ccc2ccccc2c1C(c1ccc(Cl)cc1)c1c(O)ccc2ccccc12,99% (active)
19,C[CH2][Sn]([CH2]C)([O]C(=O)C(OC(C)=O)c1ccccc1)[O]C(=O)C(OC(C)=O)c1ccccc1 (stereo not given),6%
20,Cc1ccc2ccc(O)cc2c1,95% (active)
